Structures are written as SMILES. Calls of active or inactive are those of the source.

In PubChem BioAssay one finds z-score and composite z-score data, which are given here for eight molecules.

Experiment [1] can be described thus: E. coli DRC41 culture turbidity changes, primary screen, E. coli filamentation inducer project, strain DRC41, OD650, 48 h (AID 1152).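 Further: E. coli MC1000 strain DRC41 lacking acrAB efflux pump and sulA.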 As to conditions: E. coli DRC41 (acrAB sulA), higher = more signal, called active from +8 up or from −8 down.
Experiment [2] is described as follows: small-molecule binders of probe aLefty1, primary screen, biochemical, small-molecule microarray, 635/667 nm fluorescence (AID 1153).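 Further: score merges spot fluorescence with signal-to-noise ratio from the scanned slide images.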 As to conditions: higher = more signal.
Experiment [3] is described as follows: PSAC antagonists in infected red cells, primary screen, cell-based, P. falciparum Indochina, OD700, 1 h (AID 1154). The settings on record: P. falciparum Indochina infected RBC osmotic lysis, higher = more signal, called active from +8 up or from −8 down.
A short description of experiment [4]: PSAC antagonists in infected red cells, primary screen, cell-based, P. falciparum Indochina, OD700, 2 h (AID 1155).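 Further: lysis reports solute entry through the parasite surface anion channel PSAC; channel blockers reduce lysis of infected cells.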 As to conditions: P. falciparum Indochina infected erythrocytes, osmotic lysis OD700; higher = more signal, called active from +8 up or from −8 down.
Experiment [5] is described as follows: osmotic lysis modulators in infected erythrocytes, primary screen, PSAC antagonist project, cell-based, P. falciparum Indochina, OD700, 3 h (AID 1156). The settings on record: higher = more signal, called active from +8 up or from −8 down.
A short description of experiment [6]: PSAC antagonists in infected red cells, primary screen, cell-based, P. falciparum Indochina, OD700, 18 h (AID 1157). The settings on record: P. falciparum Indochina infected erythrocytes, osmotic lysis OD700, 18 h; higher = more signal, called active from +8 up or from −8 down.
A short description of experiment [7]: modulators of S6 phosphorylation in cells, primary screen, cell-based, A549, cytoblot, luminescence, serum-stimulated (AID 1158).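 Further: serum-stimulated A549 lung adenocarcinoma cells; signal is phosphorylated S6 detected by cytoblot immunostaining with HRP secondary.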 The settings on record: A549 phospho-S6 cytoblot, 5 h, higher = more signal.
Experiment [8] concerns the target NADPH oxidase 2 (Homo sapiens) (UniProt P04839). The experiment can be described thus: NOX2-dependent H2O2 signal modulators, primary screen, NOX inhibitor project, cell-based, HEK293-NOX2, PMA-stimulated, Amplex Red fluorescence (AID 1159). Further: test concentration not given here. The settings on record: 45 min, higher = more signal, called active from +8 up or from −8 down.
The target in experiment [9] is NADPH oxidase 4 (Homo sapiens) (UniProt Q9NPH5). Nature of the experiment: NOX4-dependent H2O2 signal modulators, primary screen, NOX inhibitor project, cell-based, HEK293-NOX4, tetracycline-induced, Amplex Red fluorescence (AID 1160). The settings on record: 45 min, higher = more signal, called active from +8 up or from −8 down.
The target in experiment [10] is NADPH oxidase 5 (Homo sapiens) (UniProt Q96PH1). The experiment can be described thus: NOX5-dependent H2O2 signal modulators, primary screen, NOX inhibitor project, cell-based, HEK293-NOX5, Amplex Red fluorescence (AID 1161). As to conditions: HEK293-NOX5, ionomycin, 45 min, higher = more signal.
Experiment [11] can be described thus: A549 cell viability effects, profiling panel, calcein-AM fluorescence, 48 h, basal (AID 1162). Further: test concentration not given here. The settings on record: higher = more signal.
The nature of experiment [12]: adipocyte viability effects, profiling panel, cell-based, 3T3-L1 adipocytes, calcein-AM fluorescence, 48 h, basal (AID 1163). Further: test concentration not given here. As to conditions: 3T3-L1 adipocytes viability, higher = more signal.
Experiment [13] in a line: HepG2 cell viability effects, profiling panel, calcein-AM fluorescence, 48 h, basal (AID 1164). Further: test concentration not given here. The settings on record: higher = more signal.
A short description of experiment [14]: MM1S cell viability effects, profiling panel, calcein-AM fluorescence, 48 h, basal (AID 1165).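 Further: viability of MM1S multiple myeloma cells under basal unstimulated conditions; test concentration not given here.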 As to conditions: higher = more signal.
The nature of experiment [15]: basal RPMI8226 viability, no added stimulus, profiling panel, cell-based, calcein-AM fluorescence, 48 h, PK04 Diversity Set (AID 1166).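 Further: cells grown under basal conditions without added stimulus; test concentration not given here.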 As to conditions: RPMI8226 myeloma viability, higher = more signal.
The nature of experiment [16]: basal HepG2 mitochondrial membrane potential changes, profiling panel, cell-based, JC-1 fluorescence, 24 h, 100 nL compound (AID 1167). Further: test concentration not given here. The settings on record: higher = more signal.
Experiment [17] can be described thus: basal 3T3-L1 adipocyte mitochondrial potential changes, profiling panel, cell-based, JC-1 fluorescence, 3T3-L1 adipocytes, 24 h, 100 nL compound (AID 1168). Further: test concentration not given here. The settings on record: JC-1 mitochondrial fluorescence, higher = more signal, called active from +8 up or from −8 down.
The nature of experiment [18]: basal RPMI8226 mitochondrial membrane potential changes, profiling panel, cell-based, JC-1 fluorescence, 24 h, 100 nL compound (AID 1169). Further: test concentration not given here. As to conditions: RPMI8226 myeloma, JC-1 mitochondrial potential fluorescence, higher = more signal.
The nature of experiment [19]: basal MM1S mitochondrial membrane potential changes, profiling panel, cell-based, JC-1 fluorescence, 24 h, 100 nL compound (AID 1170). Further: test concentration not given here. As to conditions: higher = more signal.
A short description of experiment [20]: A549 lung cancer cell viability effects, profiling panel, resazurin fluorescence, 24 h, PK04 Diversity Set (AID 1171). Further: test concentration not given here. As to conditions: higher = more signal, called active from +8 up or from −8 down.

Sequence of NADPH oxidase 4 (Homo sapiens) (Q9NPH5 whole entry, looked up): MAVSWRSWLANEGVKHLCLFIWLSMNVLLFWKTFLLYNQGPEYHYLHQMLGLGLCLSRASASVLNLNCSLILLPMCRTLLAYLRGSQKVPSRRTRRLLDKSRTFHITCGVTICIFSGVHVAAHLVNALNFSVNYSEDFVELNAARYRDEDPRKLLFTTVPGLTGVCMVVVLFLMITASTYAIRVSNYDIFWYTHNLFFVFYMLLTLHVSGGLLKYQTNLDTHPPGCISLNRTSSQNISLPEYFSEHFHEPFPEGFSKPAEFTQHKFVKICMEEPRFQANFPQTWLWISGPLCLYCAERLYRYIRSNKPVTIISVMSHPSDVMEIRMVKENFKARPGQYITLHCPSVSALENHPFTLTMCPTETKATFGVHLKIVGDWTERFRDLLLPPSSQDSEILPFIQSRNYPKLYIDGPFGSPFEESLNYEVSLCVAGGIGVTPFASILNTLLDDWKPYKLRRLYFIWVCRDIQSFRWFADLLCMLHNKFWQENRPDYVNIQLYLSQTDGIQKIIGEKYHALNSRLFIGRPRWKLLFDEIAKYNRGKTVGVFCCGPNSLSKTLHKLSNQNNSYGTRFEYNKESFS
Sequence of NADPH oxidase 5 (Homo sapiens) (Q96PH1 whole entry, looked up): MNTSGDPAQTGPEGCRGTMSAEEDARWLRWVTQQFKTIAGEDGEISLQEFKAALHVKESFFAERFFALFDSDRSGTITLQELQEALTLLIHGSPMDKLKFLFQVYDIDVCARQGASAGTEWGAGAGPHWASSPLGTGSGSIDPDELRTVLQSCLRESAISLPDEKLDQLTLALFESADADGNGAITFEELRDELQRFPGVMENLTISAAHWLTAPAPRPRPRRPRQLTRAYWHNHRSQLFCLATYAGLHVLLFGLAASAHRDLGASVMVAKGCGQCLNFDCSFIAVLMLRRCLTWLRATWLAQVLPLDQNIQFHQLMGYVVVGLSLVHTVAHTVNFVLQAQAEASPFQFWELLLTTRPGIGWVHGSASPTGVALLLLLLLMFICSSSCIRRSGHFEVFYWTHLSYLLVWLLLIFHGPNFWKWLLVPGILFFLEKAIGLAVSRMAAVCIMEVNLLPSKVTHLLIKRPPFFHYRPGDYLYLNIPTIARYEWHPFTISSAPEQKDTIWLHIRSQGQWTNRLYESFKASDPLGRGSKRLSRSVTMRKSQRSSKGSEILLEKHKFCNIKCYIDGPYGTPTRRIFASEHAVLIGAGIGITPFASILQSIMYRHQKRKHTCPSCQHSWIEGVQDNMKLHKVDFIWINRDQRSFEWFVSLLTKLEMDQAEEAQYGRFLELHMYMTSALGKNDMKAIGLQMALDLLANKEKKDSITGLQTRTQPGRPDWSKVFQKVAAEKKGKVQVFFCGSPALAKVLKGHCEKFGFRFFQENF
Sequence of NADPH oxidase 2 (Homo sapiens) (P04839 whole entry, looked up): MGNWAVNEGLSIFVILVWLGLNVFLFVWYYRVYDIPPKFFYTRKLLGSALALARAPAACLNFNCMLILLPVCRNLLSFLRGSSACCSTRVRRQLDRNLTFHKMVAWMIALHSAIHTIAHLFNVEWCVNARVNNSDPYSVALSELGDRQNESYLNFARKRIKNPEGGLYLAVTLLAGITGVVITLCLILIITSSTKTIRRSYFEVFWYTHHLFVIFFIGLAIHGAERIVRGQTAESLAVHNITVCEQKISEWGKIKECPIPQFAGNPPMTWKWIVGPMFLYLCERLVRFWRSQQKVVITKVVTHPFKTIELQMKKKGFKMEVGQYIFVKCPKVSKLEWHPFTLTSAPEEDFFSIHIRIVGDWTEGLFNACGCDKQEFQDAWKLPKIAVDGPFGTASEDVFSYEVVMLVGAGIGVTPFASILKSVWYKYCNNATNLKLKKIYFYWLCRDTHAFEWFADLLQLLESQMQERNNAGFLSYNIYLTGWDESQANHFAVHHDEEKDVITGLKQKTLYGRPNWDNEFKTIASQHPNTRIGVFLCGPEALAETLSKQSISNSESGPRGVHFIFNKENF

Regarding `COC(=O)C(CC#Cc1ccc2c(c1)[C@]1(C(=O)N2)[C@H](C(=O)NC[C@H](O)c2ccccc2)[C@H]2C(=O)O[C@H](c3ccccc3)[C@H](c3ccccc3)N2[C@@H]1c1ccccc1OCCO)C(=O)OC`, the z-score is 1.52 (inactive) in experiment [1]; 4.2 (inactive) in [3]; 0.574 (inactive) in experiment [4]; 0.725 (inactive) in experiment [5]; -0.124 (inactive) in [6]; 1.46 in experiment [7]. In addition, the z-score is 0.504 (inactive) in experiment [8]; -0.421 (inactive) in [9]; -2.45 in experiment [10]; -0.101 in [11]; 1.14 in experiment [12]; -0.272 in experiment [13]. Further, the z-score was -3.29 in experiment [14]; -4.57 in [15]; -0.0353 in [16]; 1.82 (inactive) in experiment [17]; -1.16 in experiment [18]; -2.1 in experiment [19]. In experiment [20], the z-score is 0.422 (inactive). In addition, the composite z-score in experiment [2] is -0.0559.
For `COCCOC(=O)N1C(=O)[C@@]2(c3cc(C#CCCO)ccc31)[C@H](C(N)=O)[C@H]1C(=O)O[C@H](c3ccccc3)[C@H](c3ccccc3)N1[C@@H]2c1ccccc1OCCO`, the z-score is -0.3 (inactive) in experiment [1]; 12.2 (active) in experiment [3]; 2.47 (inactive) in experiment [4]; 1.99 (inactive) in experiment [5]; 0.68 (inactive) in experiment [6]; 1.02 in [7]. In addition, the z-score in experiment [8] was 1.51 (inactive); in [9], 0.755 (inactive); in [10], 0.594; in experiment [11], -0.21; in [12] it was -0.0387; in experiment [13], -0.16. The z-score in experiment [14] was -1.87; in experiment [15] it was -2.92; in experiment [16] it was -0.529; in experiment [17] it was 0.181 (inactive); in experiment [18] it was -0.821; in experiment [19], -1.47. Besides, the z-score in [20] was -0.191 (inactive). In experiment [2], this molecule displayed a composite z-score of -0.147.
On to `O=C1C2C=CC(C(O)c3cccs3)N(Nc3ccc([N+](=O)[O-])cc3)C2C(=O)N1c1ccccc1` (stereo not given), for which the z-score in experiment [1] was -0.46 (inactive); in [3], 8.61 (active); in experiment [4], 1.43 (inactive); in experiment [5], 1.75 (inactive); in experiment [6] it was 0.753 (inactive); in [7], -0.772. For the same molecule, the z-score in experiment [8] is -0.437 (inactive); in experiment [9], -2.75 (inactive); in experiment [10], -1.55; in [11], -0.792; in experiment [12], -1.01; in experiment [13] it was 1.43. The z-score in [14] was -0.752; in experiment [15], -0.85; in experiment [16] it was -0.841; in experiment [17], -0.728 (inactive); in experiment [18], 0.569; in experiment [19] it was -1.46. Moreover, the z-score in experiment [20] was 0.644 (inactive). Besides, in [2], the composite z-score is -0.105.
On to `O=C(N1CCOCC1)[C@@]1(Cc2ccccc2)COC(c2ccc(OCCCO)cc2)=N1`, for which the z-score was 2.51 (inactive) in experiment [1]; 12 (active) in [3]; 0.653 (inactive) in experiment [4]; 0.929 (inactive) in experiment [5]; -0.269 (inactive) in experiment [6]; 1.66 in experiment [7]. Besides, the z-score in [8] is -2.33 (inactive); in experiment [9] it was 0.642 (inactive); in experiment [10] it was -1.51; in experiment [11], -0.114; in experiment [12], 0.893; in [13], -0.985. Further, the z-score is -1.6 in experiment [14]; -0.907 in experiment [15]; -1.12 in experiment [16]; 0.0409 (inactive) in [17]; -0.856 in [18]; -0.095 in experiment [19]. The z-score in experiment [20] is 0.628 (inactive). Moreover, in experiment [2], the composite z-score was -0.132.
Consider `CC1=C([C@H](O)CCc2ccccc2)[C@H](CO)n2c(=O)n(-c3ccccc3)c(=O)n2C1`, for which the z-score in [1] was 2.91 (inactive); in [3], 1.44 (inactive); in [4], -0.657 (inactive); in experiment [5] it was -0.237 (inactive); in [6] it was -1.48 (inactive); in [7] it was 1.77. For the same molecule, the z-score is -0.53 (inactive) in [8]; -0.429 (inactive) in experiment [9]; 0.218 in experiment [10]; 0.229 in [11]; 0.273 in experiment [12]; 0.862 in [13]. The z-score in [14] is 0.5; in [15], 0.874; in experiment [16], -0.303; in experiment [17] it was 0.603 (inactive); in experiment [18] it was -0.237; in experiment [19] it was -1.16. The z-score in experiment [20] is -0.331 (inactive). The composite z-score in experiment [2] was -0.06.
As for `CCOC(=O)C[C@H]1[C@H](OC(=O)c2ccccc2-c2ccccc2)[C@@H](NC(=O)c2ccc3ccccc3c2)c2cc(OCCCO)ccc2N1C(=O)Cc1ccc(OC)cc1`, the z-score is -0.878 (inactive) in experiment [1]; 4.15 (inactive) in experiment [3]; 0.403 (inactive) in experiment [4]; -0.681 (inactive) in [5]; 0.281 (inactive) in experiment [6]; 0.12 in experiment [7]. Further, the z-score in experiment [8] is 0.0357 (inactive); in [9], 1.02 (inactive); in experiment [10] it was 1.01; in [11], 0.0867; in experiment [12], 0.152; in experiment [13], 0.278. Moreover, the z-score in experiment [14] is 0.306; in [15], -0.543; in [16] it was -0.175; in experiment [17], 0.367 (inactive); in experiment [18], -0.49; in [19] it was 0.0571. Moreover, the z-score in [20] is -0.439 (inactive). In [2], the composite z-score is -0.241.
With `CN(C)CCCNC(=O)[C@@]1(C)c2ccccc2C(=O)N(Cc2ccc(OC(F)(F)F)cc2)[C@H]1c1ccc(CO)cc1`, the z-score in experiment [1] is -0.796 (inactive); in [3], 1.53 (inactive); in experiment [4] it was -0.103 (inactive); in experiment [5], 2.79 (inactive); in experiment [6], 0.328 (inactive); in [7], 0.235. Also, the z-score is -0.607 (inactive) in experiment [8]; -0.303 (inactive) in experiment [9]; -1.63 in experiment [10]; 0.173 in experiment [11]; 0.886 in [12]; -0.261 in experiment [13]. For the same molecule, the z-score is -0.0385 in experiment [14]; 0.513 in experiment [15]; 1.88 in experiment [16]; -0.422 (inactive) in [17]; -0.136 in experiment [18]; 0.197 in [19]. Besides, the z-score in experiment [20] was 0.074 (inactive). In [2], this molecule yielded a composite z-score of -0.104.
In the case of `CC(C)NC(=O)[C@@H]1c2ccccc2C(=O)N(Cc2ccccc2C(F)(F)F)[C@H]1c1ccc(CO)cc1`, the z-score was 0.0029 (inactive) in [1]; 2.58 (inactive) in [3]; 0.0744 (inactive) in experiment [4]; 1.32 (inactive) in experiment [5]; 0.596 (inactive) in experiment [6]; -0.262 in experiment [7]. In addition, the z-score is 1.21 (inactive) in [8]; -0.805 (inactive) in [9]; -1.97 in [10]; -0.385 in [11]; -0.341 in experiment [12]; -0.052 in experiment [13]. Further, the z-score is -0.321 in experiment [14]; 0.749 in experiment [15]; 0.186 in [16]; -1.81 (inactive) in experiment [17]; 0.317 in experiment [18]; 0.0239 in experiment [19]. Also, the z-score in experiment [20] was 2.53 (inactive). Also, the composite z-score in [2] was -0.556.
